The record followed here is ChEMBL document CHEMBL4808148, “HDAC6 screening dataset using tau-based substrate in an enzymatic assay yields selective inhibitors and activators” (2021).

Hit rate of the full screen: of about 5,600 compounds, about 390 (7%) showed an effect of 50% or more. Only a selection was taken, and strong results are over-represented in it overall.

The target in this assay is T1, Protein deacetylase HDAC6 (Homo sapiens) (UniProt Q9UBN7).
T1 sequence (whole entry): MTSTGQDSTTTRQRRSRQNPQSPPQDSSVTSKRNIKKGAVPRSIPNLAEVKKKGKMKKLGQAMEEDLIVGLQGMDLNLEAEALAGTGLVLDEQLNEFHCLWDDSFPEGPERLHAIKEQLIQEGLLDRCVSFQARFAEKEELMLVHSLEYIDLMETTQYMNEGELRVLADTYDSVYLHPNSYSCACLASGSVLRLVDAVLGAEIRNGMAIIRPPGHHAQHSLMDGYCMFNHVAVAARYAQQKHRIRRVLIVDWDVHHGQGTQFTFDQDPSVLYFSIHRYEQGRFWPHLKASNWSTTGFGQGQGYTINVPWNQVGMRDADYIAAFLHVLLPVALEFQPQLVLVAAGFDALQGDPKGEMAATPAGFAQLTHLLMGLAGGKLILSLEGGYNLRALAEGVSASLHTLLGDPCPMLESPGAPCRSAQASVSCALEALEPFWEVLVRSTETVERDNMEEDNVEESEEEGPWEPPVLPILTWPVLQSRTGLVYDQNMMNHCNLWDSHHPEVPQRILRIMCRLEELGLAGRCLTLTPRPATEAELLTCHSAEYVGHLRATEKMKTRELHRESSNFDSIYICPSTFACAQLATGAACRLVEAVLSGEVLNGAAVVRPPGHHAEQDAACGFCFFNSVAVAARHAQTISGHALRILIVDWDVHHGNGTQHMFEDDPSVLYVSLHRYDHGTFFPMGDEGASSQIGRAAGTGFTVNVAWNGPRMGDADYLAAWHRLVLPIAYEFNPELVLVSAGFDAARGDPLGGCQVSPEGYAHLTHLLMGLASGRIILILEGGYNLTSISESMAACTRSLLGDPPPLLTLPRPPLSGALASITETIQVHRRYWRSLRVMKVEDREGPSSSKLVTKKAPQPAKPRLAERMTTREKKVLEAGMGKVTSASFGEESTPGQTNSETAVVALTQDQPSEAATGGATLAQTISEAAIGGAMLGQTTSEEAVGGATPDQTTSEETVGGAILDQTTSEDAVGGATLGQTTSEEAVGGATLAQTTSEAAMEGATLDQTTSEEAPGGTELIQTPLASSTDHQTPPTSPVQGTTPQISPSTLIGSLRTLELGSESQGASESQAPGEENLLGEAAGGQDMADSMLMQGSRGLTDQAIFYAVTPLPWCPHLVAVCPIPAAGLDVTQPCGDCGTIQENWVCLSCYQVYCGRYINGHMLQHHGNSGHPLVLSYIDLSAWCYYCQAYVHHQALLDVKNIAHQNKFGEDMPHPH
The following applies: at 10 µM.
Usually inhibition stands for the drop in the measured response relative to a control, in per cent. For the compound `CC(CNS(=O)(=O)C(C)C)c1ccc(-c2ccc(C#N)cc2)cc1` (stereo not drawn), the inhibition amounted to 23.9%.

On to `CN[C@H](C(=O)N[C@H](C(=O)N(C)[C@H](/C=C(\C)C(=O)O)C(C)C)C(C)(C)C)C(C)(C)c1ccccc1`, for which the inhibition stood at -3.5%.

Consider `CC1(C)CN2C(CS/C(=N\C3CCCCC3)NC3CCCCC3)=CSC2=N1`, for which the inhibition is 12.2%.

As to `N#C/C(=C\c1ccc(O)c(O)c1)C(N)=O`, the inhibition was found to be 16.6%.

Take `Clc1ccccc1CNC[C@H]1CC[C@H](CNCc2ccccc2Cl)CC1`: the inhibition turned out to be 9.4%.

As to `CC(C)(O)CNc1nc(Nc2ccnc(C(F)(F)F)c2)nc(-c2cccc(C(F)(F)F)n2)n1`, the inhibition turned out to be 36.2%.

Take `O=C(OC(C(F)(F)F)C(F)(F)F)N1CCN(Cc2cccc(Oc3ccccc3)c2)CC1`: the inhibition is -8.39%.

Take `O=C(O)c1cc2ccccc2s1`: the inhibition was determined as 36%.

For `Nc1ccc(F)cc1NC(=O)c1ccc(CNC(=O)/C=C/c2cccnc2)cc1`, the inhibition was -6.65%.

In the case of `CC(C)(C)C(O)/C=C/c1ccc2c(c1)OCO2` (stereo not drawn), the inhibition stood at 15.9%.

For `Cc1nnsc1C(=O)Nc1ccc(-n2nc(C(F)(F)F)cc2C(F)(F)F)cc1`, the inhibition was 8.76%.

Turning to `Nc1nc(Nc2ccccc2)nc2c1ncn2[C@@H]1O[C@H](CO)[C@@H](O)[C@H]1O`, the inhibition worked out at -2.75%.

For the compound `C/C=C\C1=C(C(=O)O)N2C(=O)C(NC(=O)C(N)c3ccc(O)cc3)C2SC1` (stereo not drawn), the inhibition amounted to -7.76%.

Consider `CN1CCN(C2=Nc3ccccc3Sc3ccc(Cl)cc32)CC1`, for which the inhibition was 29.6%.

As to `O=C1Cc2cc(CCN3CCN(c4nsc5ccccc45)CC3)c(Cl)cc2N1`, the inhibition was found to be 11.8%.

As for `CC1=C(/C=C/C(C)=C/C=C/C(C)CC=O)C(C)(C)CCC1` (stereo not drawn), the inhibition is 0.68%.

`COc1cc(NC(=O)Nc2cccc(CNC(=O)O[C@H]3CCOC3)c2)ccc1-c1cnco1`: the inhibition was 38.8%.

On to `Cc1ncc(C[n+]2csc(CCO)c2C)c(N)n1`, for which the inhibition came to 53%.

On to `CC(C)C[C@H](NC(=O)[C@@H](COC(C)(C)C)NC(=O)[C@H](Cc1ccc(O)cc1)NC(=O)[C@H](CO)NC(=O)[C@H](Cc1c[nH]c2ccccc12)NC(=O)[C@H](Cc1cnc[nH]1)NC(=O)[C@@H]1CCC(=O)N1)C(=O)N[C@@H](CCCNC(=N)N)C(=O)N1CCC[C@H]1C(=O)NNC(N)=O`, for which the inhibition is 7.12%.

As for `CC(C(=O)O)c1ccc2c(c1)CC(=O)c1ccccc1S2` (stereo not drawn), the inhibition was -3.14%.

Take `COc1ccc(-c2oc3cc(OC)ccc3c2C(=O)c2ccc(C#N)cc2)cc1`: the inhibition was 1.66%.

`CC1CCN(C(c2ccc(F)cc2)c2ccc(C(C)C(=O)O)cc2-c2ccc(C(F)(F)F)cc2)CC1` (stereo not drawn): the inhibition is 27.9%.

As to `Nc1ccc2cc3ccc(N)cc3nc2c1`, the inhibition stood at 6.02%.

Regarding `Cn1cc(C(=O)OCC2CCN(CCNS(C)(=O)=O)CC2)c2ccccc21`, the inhibition amounted to -8.82%.

Regarding `Cc1ccc(NC(=O)c2ccc(CN3CCN(C)CC3)cc2)cc1Nc1nc(-c2cccnc2)cs1`, the inhibition stood at 89.4%.

For `O=C(Nc1ccccc1)N1CCC(Cc2cnc3ccccc3c2)CC1`, the inhibition is 27.7%.

`CC(C)COc1ccc(CNC(=O)N(Cc2ccc(F)cc2)C2CCN(C)CC2)cc1`: the inhibition stood at -8.99%.

Regarding `Cn1cnnc1Sc1c([N+](=O)[O-])ncn1C`, the inhibition worked out at 19.5%.

Turning to `CO/N=C(/C(=O)N[C@@H]1C(=O)N2C(C(=O)O)=C(CSc3nc(=O)c(O)nn3C)CS[C@H]12)c1csc(N)n1`, the inhibition stood at -3.44%.

Regarding `O=C(O)c1cc(-c2ccc(F)cc2F)ccc1O`, the inhibition is 60.9%.

Turning to `COc1cc(C=O)c([N+](=O)[O-])cc1OC`, the inhibition amounted to 11.8%.

Turning to `COc1ccc([C@@H]2CC(=O)c3c(O)cc(O)cc3O2)cc1O`, the inhibition was 94.9%.

For the compound `O=C(O)c1ccc(NC(=O)[C@H](Cc2ccc(O)cc2)NC(=O)c2ccccc2)cc1`, the inhibition was 10.6%.

For the compound `COc1ccc(-c2cc(=O)c3c(O)cc(O)cc3o2)cc1O`, the inhibition turned out to be 92.8%.

Consider `N#Cc1c(O)c2c(-c3ccc(-c4ccccc4O)cc3)csc2[nH]c1=O`, for which the inhibition worked out at 94.5%.

As for `Cc1c(F)cccc1NC(=O)Nc1ccc(Cl)c(S(=O)(=O)[C@H]2CCCNC2)c1O`, the inhibition came to 36.1%.

Regarding `CN1CCN(CCCN2c3ccccc3Sc3ccc(S(=O)(=O)N(C)C)cc32)CC1`, the inhibition came to -2.89%.

Turning to `COc1cc(OC)c2c(=O)[nH]c(-c3cc(C)c(OCCO)c(C)c3)nc2c1`, the inhibition amounted to 80.1%.

As to `COc1ccc(/C=C/C(=O)O)cc1`, the inhibition was -4.93%.

With `CC[C@H](C)[C@H](N)C(=O)O`, the inhibition stood at 9.28%.

As to `CCCC(=O)O[C@]1(C(=O)CO)CCC2[C@@H]3CCC4=CC(=O)CC[C@]4(C)C3[C@@H](O)C[C@@]21C` (stereo partly drawn), the inhibition amounted to 13.5%.

Regarding `O=c1[nH]c2ccccc2n1C1CCN(CCOc2ccccc2)CC1`, the inhibition was 20.9%.

For `Oc1cc(O)c2cc(O)c(-c3cc(O)c(O)c(O)c3)[o+]c2c1`, the inhibition worked out at 38.4%.

`CC(O)(C(=O)Nc1ccc(S(=O)(=O)c2ccccc2)cc1)C(F)(F)F` (stereo not drawn): the inhibition turned out to be 8.38%.

As for `O=C(O)C1=CC(O)C(O)[C@H](O)C1` (stereo partly drawn), the inhibition is 11.8%.

For `Cc1cc(OCCN2CCOCC2)nn1-c1ccc2ccccc2c1`, the inhibition was determined as 10.2%.

As for `O[C@@H]1CO[C@H]2[C@@H]1OC[C@@H]2O`, the inhibition is 0.18%.

As to `O=C(Nc1ccc([N+](=O)[O-])cc1O)Nc1ccccc1Br`, the inhibition turned out to be 101%.
